Shown are actives, neighbours in structure and some others; about 2.1% of the full set was active somewhere.
D2 PAM-1: Beta-Arrestin HTS for Positive Allosteric Modulators of the Human D2 Dopamine Receptor: Potentiators; DiscoveRx D2 beta-arrestin cells, luminescence, 90 min; 100% = 57 uM dopamine signal; potentiation, % (test concentration not listed); 0.23% of 360,000 active; AID 624464, 2012; in the data active = potentiation above about 50%
Target sequence (P14416 whole entry, looked up): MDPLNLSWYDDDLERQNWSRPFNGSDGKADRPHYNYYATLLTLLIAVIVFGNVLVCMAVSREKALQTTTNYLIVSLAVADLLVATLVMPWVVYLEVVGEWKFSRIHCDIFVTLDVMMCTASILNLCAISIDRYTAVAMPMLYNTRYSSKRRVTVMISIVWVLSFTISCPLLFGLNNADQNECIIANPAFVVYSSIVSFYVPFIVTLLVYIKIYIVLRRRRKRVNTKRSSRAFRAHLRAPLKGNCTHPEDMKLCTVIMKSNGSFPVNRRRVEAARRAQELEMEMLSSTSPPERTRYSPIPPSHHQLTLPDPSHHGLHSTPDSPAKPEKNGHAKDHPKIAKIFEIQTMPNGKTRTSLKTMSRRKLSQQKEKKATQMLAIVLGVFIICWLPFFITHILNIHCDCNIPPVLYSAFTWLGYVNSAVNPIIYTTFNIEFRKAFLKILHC
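PathHunter beta-arrestin assay in DiscoveRx D2 cells. Compounds were added with an EC20 of dopamine (50 nM final) for 90 min at 37 deg C. Luminescence was read 1 h after detection reagent, with 57 uM dopamine as the EC100 control.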
LDHA inh: qHTS assay for inhibitors of human lactate dehydrogenase; purified LDHA, NADH/diaphorase-resazurin fluorescence; stronger effect = lower value; AID 1347041, 2019; L-lactate dehydrogenase A chain (Homo sapiens), P00338; 0.15% of 480,000 active; activity change, % (values are at about 110 or 230 µM); in the data active = activity change below about -30%
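Human LDH5 at 2 nM final in Tris HCl pH 7.4 with 0.06 mM NADH and 0.2 mM pyruvate, reacted 5 minutes at room temperature. Remaining NADH coupled via diaphorase/resazurin; resorufin fluorescence read at 0 and 20 minutes, normalized to enzyme-free and DMSO wells.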
D2 antagonist: HTS Assay for Allosteric Antagonists of the Human D2 Dopamine Receptor: Primary Screen for Antagonists. D(2) dopamine receptor (Homo sapiens), P14416. HEK293 TREx D2 cells, calcium flux, dopamine EC80. inhibition, % at 10 µM. 2% of 340,000 active. AID 485344, 2010; in the data active = inhibition above about 30%; inactive = below that, where a call was filed
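Calcium mobilization kinetics were recorded at 1 s intervals in tetracycline-induced HEK293 T-REx D2 cells, first for 180 s after compound addition and then 180 s after EC80 dopamine.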
D2 ag-1: HTS Assay for Allosteric Agonists of the Human D2 Dopamine Receptor: Primary Screen for Agonists; D(2) dopamine receptor (Homo sapiens), P14416; activation, % at 2 µM; 0.53% of 340,000 active; AID 485358, 2010; HEK293 T-REx D2 cells, calcium flux agonist mode;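 active = activation over 3 SD above normal in the single-dose calcium agonist read, cut at about 30% in these data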
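Tetracycline-induced HEK293 Trex cells with D2 receptor force-coupled to calcium signaling, plated overnight at 30 C and loaded with no-wash calcium dye. Calcium flux read kinetically for 180 s after compound addition; responses flag agonists.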
D2 PAM-2: HTS Assay for Positive Allosteric Modulators of the Human D2 Dopamine Receptor: Primary Screen for Potentiators | potentiation, % at 10 µM | D(2) dopamine receptor (Homo sapiens), P14416 | 0.34% of 340,000 active | AID 485347, 2010 | HEK293 T-REx D2, calcium flux, EC20 dopamine potentiation;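 active = potentiation over 3 SD above the plate norm, cut at about 30% in these data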
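Tetracycline-induced Hek293 Trex D2 cells, force-coupled to calcium, loaded with no-wash calcium dye. Compound added with 180 s kinetic read for agonism, then EC20 dopamine and a further 180 s read for potentiation.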
D2 ag-2: Beta-Arrestin HTS for Positive Allosteric Modulators of the Human D2 Dopamine Receptor: Agonists. D(2) dopamine receptor (Homo sapiens), P14416. DiscoveRx PathHunter D2 beta-arrestin, luminescence, 90 min; 100% = 57 uM dopamine signal. activation, % (no concentration beside the values). 0.084% of 360,000 active. AID 624465, 2012; in the data active = activation above about 40%
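Agonist mode: compounds alone added to overnight-plated D2 PathHunter cells for 90 min at 37 C, with 57 uM final dopamine (EC100) defining full response. Beta-arrestin recruitment detected by chemiluminescent reagent, read after 1 h at ambient temperature.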
A number is an active result; n = inactive; u = inconclusive; x = no result given.

SMILES	D2 PAM-1	LDHA inh	D2 antagonist	D2 ag-1	D2 PAM-2	D2 ag-2
Cc1ccc(C(=O)NC(C(=O)Nc2cccc(S(N)(=O)=O)c2)C(C)C)cc1 (stereo not drawn)	n	n	n	n	n	n
COc1ccc2oc(C(=O)OCC(=O)Nc3cccc(S(=O)(=O)N4CCOCC4)c3)c(C)c2c1	n	n	n	n	n	n
COCCN1CCCNCC1	x	n	x	x	x	x
N#CC(/C(=N/S(=O)(=O)c1ccccc1)c1ccccc1)c1nc2ccccc2s1 (stereo not drawn)	x	n	x	x	x	x
COc1cccc(Nc2c(-c3ccc(O)c(OC)c3)nc3ccc(Cl)cn23)c1	x	n	x	x	x	x
Clc1cccc(CN2CCC(Cc3ccccc3)CC2)c1	n	n	x	x	x	n
CN(C)C(=O)CCS(=O)(=O)Cc1coc(-c2ccc(F)cc2)n1	x	-34	x	x	x	x
Oc1cc2c(cc1CN1CCN(c3cccc(C(F)(F)F)c3)CC1)CCC2	n	n	56	n	n	n
CCc1ccc(CNC(=O)c2ccc(OC)c(OC3CCN(C(C)C)CC3)c2)nc1	n	n	42	n	n	n
Cc1cc(C)c(C)c(OCCCCN2CCCCC2)c1	n	n	55.3	n	n	n
OCCNCC1(O)C2CC3CC(C2)CC1C3 (stereo not drawn)	n	n	n	n	n	n
CC1CCCCN1C(=O)c1ccccc1NC(=O)c1ccco1 (stereo not drawn)	n	n	n	n	31.3	n
CCN1CCN(c2sc(S(=O)(=O)CC)nc2S(=O)(=O)c2ccc(C)cc2)CC1	n	n	x	x	x	n
CCCN(CCC)CCCNC(=O)C(NS(=O)(=O)c1ccc2c(c1)CCC(=O)N2)c1ccccc1 (stereo not drawn)	n	n	45	n	n	n
Clc1ccc(N/N=C/c2cccc(/C=N/Nc3ccc(Cl)c(Cl)c3)c2)cc1Cl	x	n	x	x	x	x
Cc1ccccc1NC(=O)c1c(O)c2cccc3c2n(c1=O)CCC3	x	x	47	n	n	x
CCOP(=O)(OCC)c1nc(Cc2ccc(OC)cc2)oc1NCc1cccnc1	x	n	x	x	x	x
CCc1ccccc1OCCCCN1CCCCC1	n	n	89.4	n	n	n
Cn1c(CN2CCOCC2)c(C#N)c2ccccc21	n	n	n	n	n	n
COc1cc2c(cc1NC(=O)CSc1nnc(Cc3cccs3)n1C)oc1ccccc12	n	n	n	n	n	n
Cc1nc(-c2ccc(F)cc2)c(CC(=O)N(C)CC(=O)Nc2ccc(Br)cc2C)s1	n	n	58	n	n	n
CS(=O)(=O)c1ccc2nc(NC(=O)c3cc([N+](=O)[O-])cc([N+](=O)[O-])c3)sc2c1	99	n	n	n	n	u
O=C(NCCN1CCN(C(=O)c2cccc(Br)c2)CC1)C(=O)Nc1ccc(Br)cc1	n	n	n	n	n	n
Cc1ccc(C(=O)C2CCN(CC(=O)N3CCN(c4ccc(F)cc4)CC3)CC2)cc1	n	n	51	n	n	n
COc1c2c(cc3c1C(CC(O)Cc1ccccc1)N(C)CC3)OCO2 (stereo not drawn)	n	n	57	n	n	n
SMILES	D2 PAM-1	LDHA inh	D2 antagonist	D2 ag-1	D2 PAM-2	D2 ag-2
CC1(C)CC(=O)c2cc(OCC(=O)NCCN3CCCc4ccccc43)ccc2O1	n	n	n	34	n	n
CCOc1ccc(/C=C2\CCC(C3CCCC3)C2=O)cc1 (stereo not drawn)	n	n	37	n	n	n
CCCN1CCN(C(=O)CCc2nnc3ccc(N4CCN(c5cccc(OC)c5)CC4)nn23)CC1	n	n	32	n	n	n
Cc1ccc(Nc2cc(C)nc(NCc3ccccc3)n2)c(C)c1	x	n	x	x	x	x
O=C(/C=C/c1cccc(F)c1)Nc1ccc(Cl)c(C(F)(F)F)c1	x	n	x	x	x	x
O=C(CCCc1ccccc1)Nc1ccnn1C1CCN(Cc2ccccc2)CC1	n	n	41	n	n	n
